{"source": "PubChem BioAssay AID1159580", "about": "(chemical genetic matrix, 2015)", "test": "chemical genetic growth profiling, strain panel (AID 1159580);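 note: tested at 20 µM; growth read once vehicle control cultures reached saturation at 30 °C; 1 = growth at the plate median or of vehicle wells; lower values mean less growth of the strain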", "conditions": "growth OD", "note": "About 2,000 (36%) of roughly 5,500 compounds were called active. Not shown: some 18% with an inconclusive outcome. This is one part of the list. Values without a mark were called inactive. Cut-off read from the data, not from the text of the source: active = normalized growth mostly below about 0.91 (no sharp cut-off); inconclusive = no clear call, values can overlap the other calls; inactive = mostly above about 0.92.", "data": [{"compound": "Cc1cc(O)c(C=O)c2c1C(=O)Oc1c(COC(=O)/C=C/C(=O)O)c(O)c(C(=O)O)c(C)c1O2", "values": [{"measurement": "normalized growth", "setting": "S. cerevisiae deletion strains, locus YJR043C, strain POL32, active compounds read low", "result": 0.954}, {"measurement": "normalized growth", "setting": "S. cerevisiae deletion strains, locus YJR066W, strain TOR1, active compounds read low", "result": 0.931}, {"measurement": "normalized growth", "setting": "S. cerevisiae deletion strains, locus YJR075W, strain HOC1, active compounds read low", "result": 0.962}, {"measurement": "normalized growth", "setting": "S. cerevisiae deletion strains, locus YKL009W, strain mrt4, active compounds read low", "result": 0.974}, {"measurement": "normalized growth", "setting": "S. cerevisiae deletion strains, locus YKL068W, active compounds read low", "result": 0.993}, {"measurement": "normalized growth", "setting": "S. cerevisiae deletion strains, locus YKL085W, strain MDH1 (second series), active compounds read low", "result": 0.991}, {"measurement": "normalized growth", "setting": "S. cerevisiae deletion strains, locus YKL085W, strain MDH1, active compounds read low", "result": 0.991}, {"measurement": "normalized growth", "setting": "S. cerevisiae deletion strains, locus YKL160W, strain elf1, active compounds read low", "result": 0.992}, {"measurement": "normalized growth", "setting": "S. cerevisiae deletion strains, locus YKR001C, strain vps1, active compounds read low", "result": 0.921}, {"measurement": "normalized growth", "setting": "S. cerevisiae deletion strains, locus YKR026C, strain gcn3, active compounds read low", "result": 0.985}, {"measurement": "normalized growth", "setting": "S. cerevisiae deletion strains, locus YKR091W, strain srl3, active compounds read low", "result": 1.01}, {"measurement": "normalized growth", "setting": "S. cerevisiae deletion strains, locus YLL001W, strain dnm1, active compounds read low", "result": "0.888 (active)"}, {"measurement": "normalized growth", "setting": "S. cerevisiae deletion strains, locus YLL026W, active compounds read low", "result": 1.01}, {"measurement": "normalized growth", "setting": "S. cerevisiae deletion strains, locus YLL041C, strain sdh2, active compounds read low", "result": 1}, {"measurement": "normalized growth", "setting": "S. cerevisiae deletion strains, locus YLR027C, strain aat2, active compounds read low", "result": 0.982}, {"measurement": "normalized growth", "setting": "S. cerevisiae deletion strains, locus YLR039C, strain RIC1, active compounds read low", "result": 0.933}, {"measurement": "normalized growth", "setting": "S. cerevisiae deletion strains, locus YLR058C, strain SHM2, active compounds read low", "result": 0.937}, {"measurement": "normalized growth", "setting": "S. cerevisiae deletion strains, locus YLR102C, strain apc9, active compounds read low", "result": 0.991}, {"measurement": "normalized growth", "setting": "S. cerevisiae deletion strains, locus YLR113W, strain HOG1, active compounds read low", "result": 0.984}, {"measurement": "normalized growth", "setting": "S. cerevisiae deletion strains, locus YLR221C, strain rsa3, active compounds read low", "result": 0.946}, {"measurement": "normalized growth", "setting": "S. cerevisiae deletion strains, locus YLR258W, strain gsy2, active compounds read low", "result": 0.987}, {"measurement": "normalized growth", "setting": "S. cerevisiae deletion strains, locus YLR262C, strain YPT6 (second series), active compounds read low", "result": 0.877}, {"measurement": "normalized growth", "setting": "S. cerevisiae deletion strains, locus YLR262C, strain YPT6, active compounds read low", "result": 0.936}, {"measurement": "normalized growth", "setting": "S. cerevisiae deletion strains, locus YLR268W, strain sec22, active compounds read low", "result": 0.924}, {"measurement": "normalized growth", "setting": "S. cerevisiae deletion strains, locus YLR320W, strain mms22, active compounds read low", "result": 0.959}, {"measurement": "normalized growth", "setting": "S. cerevisiae deletion strains, locus YLR330W, strain CHS5, active compounds read low", "result": 0.971}, {"measurement": "normalized growth", "setting": "S. cerevisiae deletion strains, locus YLR342W, strain FKS1 (second series), active compounds read low", "result": 0.98}, {"measurement": "normalized growth", "setting": "S. cerevisiae deletion strains, locus YLR342W, strain FKS1, active compounds read low", "result": 0.968}, {"measurement": "normalized growth", "setting": "S. cerevisiae deletion strains, locus YLR357W, strain rsc2, active compounds read low", "result": "0.841 (active)"}, {"measurement": "normalized growth", "setting": "S. cerevisiae deletion strains, locus YLR370C, strain arc18, active compounds read low", "result": 0.967}, {"measurement": "normalized growth", "setting": "S. cerevisiae deletion strains, locus YLR371W, strain rom2, active compounds read low", "result": 0.943}, {"measurement": "normalized growth", "setting": "S. cerevisiae deletion strains, locus YLR384C, strain iki3, active compounds read low", "result": 0.996}, {"measurement": "normalized growth", "setting": "S. cerevisiae deletion strains, locus YLR418C, strain cdc73, active compounds read low", "result": 0.883}, {"measurement": "normalized growth", "setting": "S. cerevisiae deletion strains, locus YML016C, strain PPZ1, active compounds read low", "result": 0.957}, {"measurement": "normalized growth", "setting": "S. cerevisiae deletion strains, locus YML032C, strain rad52, active compounds read low", "result": 1.01}, {"measurement": "normalized growth", "setting": "S. cerevisiae deletion strains, locus YML120C, strain ndi1, active compounds read low", "result": 1}, {"measurement": "normalized growth", "setting": "S. cerevisiae deletion strains, locus YML124C, strain tub3, active compounds read low", "result": 0.996}, {"measurement": "normalized growth", "setting": "S. cerevisiae deletion strains, locus YMR058W, strain fet3, active compounds read low", "result": "0.311 (active)"}, {"measurement": "normalized growth", "setting": "S. cerevisiae deletion strains, locus YMR078C, strain ctf18, active compounds read low", "result": 0.986}, {"measurement": "normalized growth", "setting": "S. cerevisiae deletion strains, locus YMR125W, strain sto1, active compounds read low", "result": 1.08}, {"measurement": "normalized growth", "setting": "S. cerevisiae deletion strains, locus YMR129W, active compounds read low", "result": 1.01}, {"measurement": "normalized growth", "setting": "S. cerevisiae deletion strains, locus YMR205C, strain PFK2, active compounds read low", "result": 0.998}, {"measurement": "normalized growth", "setting": "S. cerevisiae deletion strains, locus YMR223W, strain ubp8, active compounds read low", "result": 0.961}, {"measurement": "normalized growth", "setting": "S. cerevisiae deletion strains, locus YMR231W, strain pep5, active compounds read low", "result": 0.94}, {"measurement": "normalized growth", "setting": "S. cerevisiae deletion strains, locus YMR307W, strain GAS1, active compounds read low", "result": 0.72}, {"measurement": "normalized growth", "setting": "S. cerevisiae deletion strains, locus YNL067W, strain RPL9B, active compounds read low", "result": 0.92}, {"measurement": "normalized growth", "setting": "S. cerevisiae deletion strains, locus YNL071W, strain lat1, active compounds read low", "result": 1}, {"measurement": "normalized growth", "setting": "S. cerevisiae deletion strains, locus YNL183C, strain NPR1, active compounds read low", "result": 0.931}, {"measurement": "normalized growth", "setting": "S. cerevisiae deletion strains, locus YNL209W, strain ssb2, active compounds read low", "result": "0.804 (active)"}, {"measurement": "normalized growth", "setting": "S. cerevisiae deletion strains, locus YNL233W, strain BNI4, active compounds read low", "result": 0.967}, {"measurement": "normalized growth", "setting": "S. cerevisiae deletion strains, locus YNL248C, strain rpa49, active compounds read low", "result": 1.01}, {"measurement": "normalized growth", "setting": "S. cerevisiae deletion strains, locus YNL250W, strain rad50, active compounds read low", "result": 0.956}, {"measurement": "normalized growth", "setting": "S. cerevisiae deletion strains, locus YNL271C, strain bni1, active compounds read low", "result": 0.954}, {"measurement": "normalized growth", "setting": "S. cerevisiae deletion strains, locus YNL298W, strain CLA4, active compounds read low", "result": 0.966}, {"measurement": "normalized growth", "setting": "S. cerevisiae deletion strains, locus YNL307C, strain MCK1, active compounds read low", "result": 0.98}, {"measurement": "normalized growth", "setting": "S. cerevisiae deletion strains, locus YNL322C, strain KRE1 (second series), active compounds read low", "result": 1.04}, {"measurement": "normalized growth", "setting": "S. cerevisiae deletion strains, locus YNR049C, strain mso1, active compounds read low", "result": 0.995}, {"measurement": "normalized growth", "setting": "S. cerevisiae deletion strains, locus YNR052C, strain pop2, active compounds read low", "result": 0.963}, {"measurement": "normalized growth", "setting": "S. cerevisiae deletion strains, locus YOL012C, strain htz1", "result": 0.751}, {"measurement": "normalized growth", "setting": "S. cerevisiae deletion strains, locus YOL147C, strain pex11, active compounds read low", "result": 0.994}, {"measurement": "normalized growth", "setting": "S. cerevisiae deletion strains, locus YOR001W, strain rrp6, active compounds read low", "result": 0.961}, {"measurement": "normalized growth", "setting": "S. cerevisiae deletion strains, locus YOR061W, strain CKA2, active compounds read low", "result": 0.95}, {"measurement": "normalized growth", "setting": "S. cerevisiae deletion strains, locus YOR069W, strain VPS5, active compounds read low", "result": 0.976}, {"measurement": "normalized growth", "setting": "S. cerevisiae deletion strains, locus YOR070C, strain gyp1, active compounds read low", "result": 0.988}, {"measurement": "normalized growth", "setting": "S. cerevisiae deletion strains, locus YOR080W, strain dia2, active compounds read low", "result": 1.02}, {"measurement": "normalized growth", "setting": "S. cerevisiae deletion strains, locus YOR083W, strain WHI5, active compounds read low", "result": 0.937}, {"measurement": "normalized growth", "setting": "S. cerevisiae deletion strains, locus YOR106W, strain vam3, active compounds read low", "result": "0.709 (active)"}, {"measurement": "normalized growth", "setting": "S. cerevisiae deletion strains, locus YOR136W, strain idh2, active compounds read low", "result": 0.988}, {"measurement": "normalized growth", "setting": "S. cerevisiae deletion strains, locus YOR144C, strain elg1, active compounds read low", "result": 0.993}, {"measurement": "normalized growth", "setting": "S. cerevisiae deletion strains, locus YOR184W, strain ser1, active compounds read low", "result": 0.946}, {"measurement": "normalized growth", "setting": "S. cerevisiae deletion strains, locus YOR231W, strain MKK1, active compounds read low", "result": 0.953}, {"measurement": "normalized growth", "setting": "S. cerevisiae deletion strains, locus YOR265W, strain rbl2, active compounds read low", "result": 0.964}, {"measurement": "normalized growth", "setting": "S. cerevisiae deletion strains, locus YOR270C, strain vph1, active compounds read low", "result": "0.503 (active)"}, {"measurement": "normalized growth", "setting": "S. cerevisiae deletion strains, locus YOR290C, strain snf2, active compounds read low", "result": 0.869}, {"measurement": "normalized growth", "setting": "S. cerevisiae deletion strains, locus YOR316C, strain cot1, active compounds read low", "result": 0.989}, {"measurement": "normalized growth", "setting": "S. cerevisiae deletion strains, locus YPL051W, strain arl3, active compounds read low", "result": "0.831 (active)"}, {"measurement": "normalized growth", "setting": "S. cerevisiae deletion strains, locus YPL078C, strain atp4, active compounds read low", "result": 0.925}, {"measurement": "normalized growth", "setting": "S. cerevisiae deletion strains, locus YPL106C, strain sse1, active compounds read low", "result": 0.942}, {"measurement": "normalized growth", "setting": "S. cerevisiae deletion strains, locus YPL240C, strain hsp82, active compounds read low", "result": 1.01}, {"measurement": "normalized growth", "setting": "S. cerevisiae deletion strains, locus YPL256C, strain CLN2, active compounds read low", "result": 1.01}, {"measurement": "normalized growth", "setting": "S. cerevisiae deletion strains, locus YPR119W, strain clb2, active compounds read low", "result": 0.991}, {"measurement": "normalized growth", "setting": "S. cerevisiae deletion strains, locus YPR141C, strain kar3, active compounds read low", "result": 0.96}, {"measurement": "normalized growth", "setting": "S. cerevisiae deletion strains, locus YPR163C, strain tif3, active compounds read low", "result": 0.987}, {"measurement": "normalized growth", "setting": "S. cerevisiae deletion strains, locus YPR167C, strain met16, active compounds read low", "result": 0.998}, {"measurement": "normalized growth", "setting": "S. cerevisiae deletion strains, strain wtn01, active compounds read low", "result": 0.945}, {"measurement": "normalized growth", "setting": "S. cerevisiae strains, strain wild type, active compounds read low", "result": "0.874 (active)"}]}]}
